In PubChem BioAssay:
Activity calls are given as the source filed them.

Experiments:
[1] = small molecules captured by biotinylated probe aFSTL3 – biochemical, small-molecule microarray, fluorescence 635/667, stem cell growth factor project, primary screen (AID 1064); conditions: higher = more signal;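 further: measures binding of the biotinylated anti-FSTL3 antibody to printed compounds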
[2] = binders from COS7 lysate, DM2A8 probe, primary screen, torsin A project, cell lysate, small-molecule microarray, fluorescence 635/667 (AID 1065); conditions: higher = more signal, COS7 lysate expressing mutant human TOR1A
[3] = small molecules captured by biotinylated probe aFGF2 – biochemical, small-molecule microarray, fluorescence 635/667, stem cell growth factor project, primary screen (AID 1067); conditions: higher = more signal;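 further: measures binding of biotinylated aFGF2 protein to printed compounds on slides; z-score merges feature fluorescence and signal-to-noise across triplicate slides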
[4] = small molecules captured by biotinylated probe aFGF10 – biochemical, small-molecule microarray, fluorescence 635/667, stem cell growth factor project, primary screen (AID 1071); conditions: higher = more signal;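 further: score merges 667 nm spot intensity and signal to noise from triplicate slides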
[5] = target: Neurogenic locus notch homolog protein 2 (Homo sapiens) (UniProt Q04721); test: small molecules binding Notch2 protein – biochemical, small-molecule microarray, 635 nm fluorescence, stem cell growth factors, primary screen (AID 1073); conditions: higher = more signal
[6] = target: Pro-neuregulin-1, membrane-bound isoform (Homo sapiens) (UniProt Q02297); test: small molecules binding neuregulin-1 protein – biochemical, small-molecule microarray, fluorescence 635/667, psychiatric disease protein project, primary screen (AID 1075); conditions: NRG1 binding, 635 nm fluorescence, higher = more signal;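 further: score combines 667 nm spot fluorescence with signal to noise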
[7] = test system: Neuregulin-1 EGF-like domain; test: small molecules binding NRG1 EGF domain – biochemical, small-molecule microarray, 635 nm fluorescence, primary screen (AID 1081); conditions: higher = more signal;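 further: binding of the protein to compounds printed on small-molecule microarray slides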
[8] = FRG1 expression reporter modulators in myotubes – cell-based, C2C12 myotubes, firefly/Renilla luciferase, luminescence, FRG1 inhibition for FSHD, primary screen (AID 1084); conditions: FRG1 promoter luciferase, higher = more signal, called active from +8 up or from −8 down
[9] = small molecules captured by biotinylated probe aFST – biochemical, small-molecule microarray, fluorescence 635/667, stem cell growth factor project, primary screen (AID 1086); conditions: higher = more signal;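 further: score merges 667 nm fluorescence with signal-to-noise of each printed compound spot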
[10] = binders of probe aHhip on microarray, primary screen, stem cell growth factor project, biochemical, small-molecule microarray, fluorescence 635/667 (AID 1087); conditions: higher = more signal;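 further: score merges spot fluorescence at 667nm with spot signal to noise ratio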

Sequence of Neurogenic locus notch homolog protein 2 (Homo sapiens) (Q04721 whole entry, looked up, canonical isoform): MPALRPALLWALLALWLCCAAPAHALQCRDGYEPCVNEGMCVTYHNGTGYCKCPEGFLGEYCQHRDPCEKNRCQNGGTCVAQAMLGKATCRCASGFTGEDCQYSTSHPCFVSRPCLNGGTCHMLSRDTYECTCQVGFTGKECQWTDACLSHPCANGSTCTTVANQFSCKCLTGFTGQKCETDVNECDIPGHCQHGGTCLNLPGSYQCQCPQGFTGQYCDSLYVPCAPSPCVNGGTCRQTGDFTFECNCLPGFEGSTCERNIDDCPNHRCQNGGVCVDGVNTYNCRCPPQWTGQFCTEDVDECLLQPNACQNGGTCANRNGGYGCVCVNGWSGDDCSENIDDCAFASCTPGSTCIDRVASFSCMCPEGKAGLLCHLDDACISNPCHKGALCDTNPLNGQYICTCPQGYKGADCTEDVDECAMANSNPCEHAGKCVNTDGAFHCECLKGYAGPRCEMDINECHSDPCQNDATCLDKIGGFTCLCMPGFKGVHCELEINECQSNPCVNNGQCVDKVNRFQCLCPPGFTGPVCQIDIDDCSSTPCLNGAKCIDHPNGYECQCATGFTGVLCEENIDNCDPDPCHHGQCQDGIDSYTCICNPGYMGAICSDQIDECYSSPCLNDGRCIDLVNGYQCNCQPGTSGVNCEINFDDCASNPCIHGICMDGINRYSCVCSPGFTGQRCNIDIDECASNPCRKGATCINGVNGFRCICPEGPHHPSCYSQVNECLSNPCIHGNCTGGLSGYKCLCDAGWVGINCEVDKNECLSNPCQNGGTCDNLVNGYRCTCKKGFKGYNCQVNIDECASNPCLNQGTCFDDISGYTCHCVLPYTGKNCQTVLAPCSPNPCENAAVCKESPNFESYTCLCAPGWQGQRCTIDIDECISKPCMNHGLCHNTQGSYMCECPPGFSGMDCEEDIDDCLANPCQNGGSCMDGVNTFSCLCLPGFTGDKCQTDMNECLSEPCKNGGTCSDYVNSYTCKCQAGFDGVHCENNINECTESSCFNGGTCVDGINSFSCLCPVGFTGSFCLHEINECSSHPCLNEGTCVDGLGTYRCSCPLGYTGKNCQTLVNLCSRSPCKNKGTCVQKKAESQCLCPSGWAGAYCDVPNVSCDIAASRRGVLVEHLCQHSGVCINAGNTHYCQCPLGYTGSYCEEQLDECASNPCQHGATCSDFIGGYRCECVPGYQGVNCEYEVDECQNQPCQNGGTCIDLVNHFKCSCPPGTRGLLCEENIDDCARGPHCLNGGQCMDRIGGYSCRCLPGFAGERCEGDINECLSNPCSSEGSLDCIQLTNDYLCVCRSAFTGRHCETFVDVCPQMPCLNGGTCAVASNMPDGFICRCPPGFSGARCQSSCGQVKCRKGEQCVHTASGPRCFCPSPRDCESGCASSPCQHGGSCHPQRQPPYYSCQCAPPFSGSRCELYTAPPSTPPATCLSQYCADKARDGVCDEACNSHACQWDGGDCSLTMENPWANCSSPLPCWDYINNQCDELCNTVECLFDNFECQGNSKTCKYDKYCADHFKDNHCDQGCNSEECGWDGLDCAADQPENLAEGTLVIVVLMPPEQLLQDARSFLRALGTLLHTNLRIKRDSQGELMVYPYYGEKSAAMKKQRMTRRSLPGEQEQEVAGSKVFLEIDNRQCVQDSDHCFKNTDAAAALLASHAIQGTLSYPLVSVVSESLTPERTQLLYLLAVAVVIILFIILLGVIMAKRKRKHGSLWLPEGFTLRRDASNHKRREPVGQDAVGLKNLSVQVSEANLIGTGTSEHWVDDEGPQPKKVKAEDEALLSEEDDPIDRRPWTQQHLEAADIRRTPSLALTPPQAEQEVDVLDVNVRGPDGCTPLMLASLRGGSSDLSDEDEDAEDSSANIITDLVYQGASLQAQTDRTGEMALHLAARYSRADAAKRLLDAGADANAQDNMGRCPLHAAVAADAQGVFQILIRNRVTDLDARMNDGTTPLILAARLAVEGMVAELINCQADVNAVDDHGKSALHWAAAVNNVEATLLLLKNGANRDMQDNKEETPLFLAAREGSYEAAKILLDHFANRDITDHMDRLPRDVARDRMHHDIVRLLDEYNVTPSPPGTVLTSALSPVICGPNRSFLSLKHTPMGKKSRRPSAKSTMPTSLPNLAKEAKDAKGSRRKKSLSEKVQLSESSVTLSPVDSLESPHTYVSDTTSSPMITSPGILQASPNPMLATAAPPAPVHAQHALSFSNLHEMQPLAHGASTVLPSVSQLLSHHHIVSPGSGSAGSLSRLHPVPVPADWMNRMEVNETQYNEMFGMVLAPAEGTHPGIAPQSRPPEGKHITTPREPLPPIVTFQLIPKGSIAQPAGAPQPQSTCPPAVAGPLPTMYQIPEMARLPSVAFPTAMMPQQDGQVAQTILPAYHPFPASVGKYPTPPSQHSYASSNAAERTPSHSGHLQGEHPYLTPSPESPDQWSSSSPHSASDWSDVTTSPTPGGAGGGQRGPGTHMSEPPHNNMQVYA
Sequence of Pro-neuregulin-1, membrane-bound isoform (Homo sapiens) (Q02297 whole entry, looked up, the tested form may be a part, canonical isoform): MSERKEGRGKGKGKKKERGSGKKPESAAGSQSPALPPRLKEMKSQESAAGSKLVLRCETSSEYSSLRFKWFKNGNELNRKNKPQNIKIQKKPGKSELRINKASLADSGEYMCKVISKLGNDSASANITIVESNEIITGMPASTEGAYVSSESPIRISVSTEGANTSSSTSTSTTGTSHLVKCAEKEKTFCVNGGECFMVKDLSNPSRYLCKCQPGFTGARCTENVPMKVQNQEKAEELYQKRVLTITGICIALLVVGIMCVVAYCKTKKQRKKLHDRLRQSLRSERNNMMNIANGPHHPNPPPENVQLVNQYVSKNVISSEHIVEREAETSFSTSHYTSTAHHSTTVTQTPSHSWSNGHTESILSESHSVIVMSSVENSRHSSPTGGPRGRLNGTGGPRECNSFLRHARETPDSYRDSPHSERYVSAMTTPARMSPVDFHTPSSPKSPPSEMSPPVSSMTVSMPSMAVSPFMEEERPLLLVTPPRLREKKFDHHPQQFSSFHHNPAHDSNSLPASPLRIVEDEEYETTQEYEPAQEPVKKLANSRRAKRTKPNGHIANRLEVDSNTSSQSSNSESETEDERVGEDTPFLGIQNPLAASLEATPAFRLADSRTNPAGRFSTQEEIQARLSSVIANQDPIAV

Row | SMILES | composite z-score [1] | composite z-score [2] | composite z-score [3] | composite z-score [4] | composite z-score [5] | composite z-score [6] | composite z-score [7] | z-score [8] | composite z-score [9] | composite z-score [10]
1 | CC(C)[C@H]1NC(=O)[C@@]23C(=O)N[C@@H](Cc4ccccc4)C2[C@H](C)[C@@]2(C)O[C@H]2C3/C=C/CCC/C=C/CNC(=O)[C@H](Cc2ccccc2)NC1=O (stereo not given in full) | -0.245 | 0.719 | -0.147 | -0.0587 | 0.046 | 1.57 | 1.22 | 0.966 (inactive) | -0.419 | -0.319
2 | NC(=O)[C@H]1[C@@H]2C(=O)O[C@@H](c3ccccc3)[C@@H](c3ccccc3)N2[C@@H](c2ccc(O)cc2)[C@]12C(=O)Nc1ccc(C#CC3=CCCCC3)cc12 | 0.124 | 0.813 | -0.0979 | -0.105 | -0.734 | 1.22 | 1.25 | 1.23 (inactive) | 0.0569 | -0.406
3 | C=C[C@@H](C)[C@H](O)c1ccc(OCCO)cc1 | 0.684 | -1.91 | -0.182 | -0.84 | -1.67 | -0.0655 | 1.04 | 5.39 (inactive) | -1.06 | -0.236
4 | CCOC(=O)C=Cc1cc(F)ccc1O | 0.0251 | 0.17 | 0.0087 | 0.207 | -0.0641 | -0.0469 | 0.398 | 0.808 (inactive) | -0.0919 | 0.0524
5 | COCCCNC(=O)[C@@]1(Sc2ccc(C)cc2)CC(=O)N(C(C)C)[C@@H]1c1ccc(CO)cc1I | 0.438 | -0.107 | 0.0854 | 0.606 | -0.622 | 1.89 | 1.25 | -1.2 (inactive) | -0.307 | -0.0581
6 | CCCCNC(=O)c1ccc(C#C[Si](C(C)C)(C(C)C)C(C)C)c(OC(C)=O)c1 | -0.294 | -0.189 | -0.108 | 0.493 | 1.57 | 0.812 | 1.09 | -0.198 (inactive) | 0.207 | 0.0722
7 | COCCOC(=O)N1C(=O)[C@@]2(c3cc(C#CCNC(N)=O)ccc31)[C@H](c1ccc(O)cc1)N1[C@H](c3ccccc3)[C@H](c3ccccc3)OC(=O)[C@H]1[C@@H]2C(N)=O | 0.161 | -0.412 | -0.161 | -0.484 | -2.04 | -0.702 | -0.0682 | 0.0283 (inactive) | -0.567 | -0.39
8 | C=C/C=C/[C@@H]1C(=C)CN([C@@H](Cc2ccccc2)C(=O)OC)[C@H]1[C@@H](O)Cc1ccccc1 | -0.252 | 0.814 | -0.109 | 0.34 | 0.186 | 0.404 | 1 | -0.661 (inactive) | 0.101 | -0.0645
9 | C[C@]1(C(=O)O)c2ccccc2C(=O)N(Cc2ccc(OC(F)(F)F)cc2)[C@H]1c1ccc(CO)cc1 | 0.592 | -0.139 | -0.0442 | -0.106 | -0.0052 | 0.787 | 0.509 | -1.27 (inactive) | 0.302 | -0.226
10 | CCCCC(=C=CC[C@H](O)c1ccc(OCCO)cc1)C[C@H](O)COCc1ccccc1 | -0.117 | -0.366 | -0.0409 | 0.692 | -0.238 | 1.06 | 0.879 | -0.947 (inactive) | -0.0834 | 0.152
11 | CN1C(=O)C2C(C1=O)C1C=C(CCCO)C2C(c2cccs2)N1Cc1cc2c(cc1Br)OCO2 (stereo not given) | -0.262 | 0.725 | 0.131 | 0.645 | 1.62 | 2.19 | 1.28 | -3.26 (inactive) | 1.6 | -0.109
12 | CCN(CC)c1ccc(N2CC=CC34O[C@@H]5C=CCCOC(=O)C5[C@H]3C(=O)N(CCO)[C@@H]4C2=O)cc1 (stereo not given in full) | 0.171 | -0.981 | -0.18 | -0.463 | -0.894 | -0.684 | 1.52 | -0.329 (inactive) | -0.209 | -0.137
13 | C=CCC(OC(C)=O)[C@@H]1[C@@H](N(Cc2cccc3ccccc23)C(=O)c2ccc(-c3ccccc3)cc2)c2cc(OCCCO)ccc2N1C(=O)c1ccc(-c2ccccc2)cc1 (stereo not given in full) | -0.0061 | 0.356 | -0.06 | 0.0099 | 0.369 | 0.0975 | -0.453 | -0.774 (inactive) | 0.392 | 0.0274
14 | COCCOC(=O)N1C(=O)[C@@]2(c3cc(C#CC4=CCCCC4)ccc31)[C@H](C(=O)N1CCCCCCC1)[C@H]1C(=O)O[C@H](c3ccccc3)[C@H](c3ccccc3)N1[C@@H]2c1ccc(OCCO)cc1 | 1.77 | 0.399 | 0.316 | 0.5 | 0.891 | 0.455 | 1.1 | 1.06 (inactive) | 1.36 | 0.739
15 | Cc1ccccc1C(O)C1C=CC2C(=O)N(c3ccccc3)C(=O)C2N1Nc1ccc([N+](=O)[O-])cc1 (stereo not given) | -0.0848 | 0.804 | -0.0271 | 0.681 | 1.07 | 1.87 | 1.27 | -1.24 (inactive) | 0.886 | -0.189
16 | CN1C(=O)[C@@]2(Cc3ccccc3)N=C(c3ccc(OCCCO)cc3)O[C@H]2c2ccccc21 | 0.331 | 0.295 | 0.0175 | 0.261 | 0.921 | 0.501 | 1.21 | -2.02 (inactive) | 0.511 | -0.156
17 | C=CCNC(=O)[C@H]1[C@@H]2C(=O)O[C@@H](c3ccccc3)[C@@H](c3ccccc3)N2[C@@H](c2ccc(OCCO)cc2)[C@]12C(=O)Nc1ccc(C#CCNC(N)=O)cc12 | 0.264 | 0.311 | 0.0015 | 0.641 | 0.112 | 0.883 | 0.817 | -0.651 (inactive) | 1.28 | 0.0623
18 | C=CCC(OC(C)=O)[C@@H]1[C@@H](N(Cc2cccc3ccccc23)C(=O)Cc2ccc(F)cc2)c2cc(OCCCO)ccc2N1C(=O)c1ccc(-c2ccccc2)cc1 (stereo not given in full) | 0.873 | -0.302 | -0.0427 | -0.387 | -0.648 | -0.61 | -0.802 | -1.83 (inactive) | 0.392 | -0.14
19 | [N-]=[N+]=Nc1ccccc1[C@@H]1OC(c2ccc(OCCCO)cc2)=N[C@]1(Cc1ccccc1)C(=O)NCc1ccccc1 | 0.97 | 1.72 | 0.0653 | 0.371 | 1.59 | 1.6 | 1.2 | -1.2 (inactive) | 1.21 | 0.0614
20 | COC(=O)[C@@]1(Cc2ccc(F)cc2)[C@H]2c3cc(C(=O)N4CCCC4)n(C)c3C[C@H]2CN1C(=O)c1ccccc1 | 1.18 | 0.155 | 0.404 | 0.779 | 1.69 | 2.15 | 1.34 | -0.234 (inactive) | 0.951 | -0.0645
21 | C[C@@]12COC[C@]13C=C(Br)[C@H](C2)[C@@]1(CO1)C3=O | 0.129 | -1.21 | -0.04 | -0.455 | -0.895 | -0.708 | -1.12 | -0.293 (inactive) | -0.476 | -0.134
22 | CCc1cccc(NC(=O)O[C@H]2[C@H](OC(=O)Nc3ccccc3)[C@H](OC(=O)Nc3ccccc3)[C@@H](OC)O[C@@H]2CO)c1 | -0.0949 | 0.0776 | 0.0457 | 1.2 | 1.19 | 1.7 | 1.25 | 2.16 (inactive) | 0.766 | -0.201
23 | Nc1cc(Br)ccc1C(=O)O | -0.0861 | 0.0499 | -0.17 | 0.307 | 0.314 | 0.505 | 0.742 | 0.0039 (inactive) | 0.195 | -0.229
24 | [N-]=[N+]=Nc1ccccc1C[C@]1(C(=O)O)N=C(c2ccc(OCCCO)cc2)O[C@H]1c1ccccc1 | 0.0867 | 0.444 | -0.0785 | 0.743 | 0.448 | 1.94 | 1.21 | -1.4 (inactive) | 0.834 | -0.199
25 | [N-]=[N+]=NC[C@H](Cc1ccccc1)NC(=O)c1ccccc1 | -0.259 | 0.2 | -0.107 | -0.168 | -0.0596 | -0.0451 | -0.123 | 1.43 (inactive) | 0.135 | -0.0618
26 | CC(C)=CCCC(C)=CC(O)C1C=CC2C(=O)N(c3ccccc3)C(=O)C2N1Nc1ccccc1F (stereo not given) | -0.0417 | -0.113 | -0.138 | 0.498 | 0.765 | 1.49 | 1.09 | 0.314 (inactive) | -0.174 | -0.329
27 | CC(C)CNC(=O)[C@@]1(C)c2ccccc2C(=O)N(Cc2cc(C(F)(F)F)cc(C(F)(F)F)c2)[C@H]1c1ccc(CO)cc1 | 0.0317 | 0.0213 | -0.178 | -0.278 | -0.474 | -0.12 | 0.492 | -1.43 (inactive) | -0.635 | 0.0156
